# Results published in PubChem BioAssay (NCATS).
# Where “and” joins values, the source holds several entries; their conditions need not be identical. Identical values can stand only once. Records with an inconclusive call do not appear. Some compounds were tested as several samples or in several runs, with calls that do not always agree. Calls of active or inactive are those of the source. Unless noted, calls follow the shape of the dose curve; as a rule, active = well fitted curve in the direction sought with a large enough effect; inconclusive = small, poorly fitted or top-dose-only effect, or another doubt; inactive = no such curve, though single readings can be large; an effect the other way counts as inactive or inconclusive.
# Experiments:
# [1] = Primary qHTS for inhibitors of nuclear receptor binding SET domain protein 2 (NSD2) in an isogenic RCH-ACV NSD2 p.E1099K mutant (9B) (AID 1645876); also: nearly all actives have a fitted effect of over 70% in size; also: potency is read from the fitted curve at half-maximal effect
# [2] = Primary qHTS for inhibitors of nuclear receptor binding SET domain protein 2 (NSD2) in an RCH-ACV wild type WT cells (2C) (AID 1645877); also: nearly all actives have a fitted effect of over 70% in size; also: potency is read from the fitted curve at half-maximal effect
# [3] = target: N-terminal Xaa-Pro-Lys N-methyltransferase 1 (Homo sapiens) (UniProt Q9BV86); assay: Confirmatory qHTS for Inhibitors of N-terminal methyltransferase 1 (NTMT1): MTaseGlo Assay (AID 1645874); also: nearly all actives have a fitted effect of over 65% in size; also: potency is read from the fitted curve at half-maximal effect;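 as to activity change, negative = inhibition: luminescence from SAH made as NTMT1 methylates SPKRIA peptide using SAM; 0% = DMSO control and -100% = no-enzyme control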
# Sequence of N-terminal Xaa-Pro-Lys N-methyltransferase 1 (Homo sapiens) (Q9BV86 whole entry, looked up): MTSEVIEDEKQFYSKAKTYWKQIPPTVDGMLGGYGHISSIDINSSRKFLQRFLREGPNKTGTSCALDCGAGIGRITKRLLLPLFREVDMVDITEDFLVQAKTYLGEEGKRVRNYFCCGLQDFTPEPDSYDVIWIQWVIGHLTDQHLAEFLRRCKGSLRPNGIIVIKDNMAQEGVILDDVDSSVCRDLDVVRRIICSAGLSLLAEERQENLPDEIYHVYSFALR
# Summary of the method: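 Luminescent MTase-Glo read-out of SAH. 125 nM NTMT1, 100 uM SAM, 1 uM SPKRIA substrate, 30 min RT reaction after 15 min compound preincubation. Normalized to no-enzyme and DMSO controls; Hill fit.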
# [4] = target: Catechol O-methyltransferase (Homo sapiens) (UniProt P21964); assay: Confirmatory Screen for Target Class Profiling of Small Molecule Inhibitors of Methyltransferases (AID 1745852; calls by dose curve; as to activity change, negative = inhibition: % is scaled to controls: 0 for no effect and ±100 for the full control effect); conditions: MTase-Glo luminescence, SAH detection, recombinant enzyme; measured here: COMT max response; stronger effect = lower value
# Sequence of Catechol O-methyltransferase (Homo sapiens) (P21964 whole entry, looked up): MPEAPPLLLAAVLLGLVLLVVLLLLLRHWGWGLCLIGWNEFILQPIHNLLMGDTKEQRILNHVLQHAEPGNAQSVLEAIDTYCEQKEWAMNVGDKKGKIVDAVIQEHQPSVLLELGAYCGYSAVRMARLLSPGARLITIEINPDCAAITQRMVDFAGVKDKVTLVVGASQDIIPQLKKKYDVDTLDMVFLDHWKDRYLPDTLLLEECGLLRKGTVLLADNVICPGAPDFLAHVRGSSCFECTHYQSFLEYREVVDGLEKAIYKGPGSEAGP
# [5] = target: Guanidinoacetate N-methyltransferase (Homo sapiens) (UniProt Q14353); assay: as above; conditions: MTase-Glo luminescence, SAH detection, recombinant enzyme; activity change, negative = inhibition: at 57.3 µM (top of the series) unless noted
smiles,measurement,setting,value
CN(C[C@@H]1COCCO1)S(=O)(=O)Nc1ccc2ccc3ncc(-c4cnn(C)c4)cc3c(=O)c2c1,Potency,[1],5.15 µM (active)
same,Potency,[2],6.49 µM (active)
Cc1nc(N)sc1-c1ccnc(Nc2ccc(N3CCOCC3)cc2)n1,Potency,[1],409 nM (active) and 590 nM (active)
same,Potency,[2],459 nM (active) and 468 nM (active)
CC1(C)Cc2c(sc(NC(=S)NC(=O)c3ccccc3)c2C(=O)O)CO1,Potency,[1],inactive
same,Potency,[2],inactive
COc1ccc2c(Oc3ccc(NC(=O)c4c(C)n(CC(C)(C)O)n(-c5ccccc5)c4=O)nc3)ccnc2c1,Potency,[1],inactive
CC#CCn1c(N2CCC[C@@H](N)C2)nc2c1c(=O)n(Cc1nc(C)c3ccccc3n1)c(=O)n2C,Potency,[1],inactive
same,Potency,[2],inactive
CC(=O)Nc1ccc([C@H](C)C(=O)Nc2ncc(C(C)C)s2)cc1,Potency,[1],2.63 µM (active)
same,Potency,[2],2.35 µM (active)
COc1ccc(-n2c(C)c([N+](=O)[O-])c3ccc(O)cc32)cc1,Potency,[1],inactive
same,Potency,[2],inactive
CCOc1ccc(Nc2nc(-c3c(C)nc4ccccn34)cs2)cc1,Potency,[3],inactive
same,Potency,[1],0.183 µM (active)
same,Potency,[2],183 nM (active) and inactive
CC(=O)Oc1cc2c(s1)CCN(C(C(=O)C1CC1)c1ccccc1F)C2 (configuration not stated),Potency,[1],inactive
same,Potency,[2],inactive
N[C@@]1(C(=O)O)CS(=O)(=O)[C@H]2[C@H](C(=O)O)[C@H]21,Potency,[1],inactive
same,Potency,[2],inactive
O=C(O)c1cc(-c2ccccc2)nc2ccccc12,Potency,[1],inactive
same,Potency,[2],inactive
O=C(O)c1c(Cl)c(Cl)c(Cl)c(Cl)c1-c1c2cc(I)c(=O)c(I)c-2oc2c(I)c(O)c(I)cc12,Potency,[3],9.55 µM (active)
same,Potency,[2],9.34 µM (active)
CC(C)(C)Cn1c(N)nc2ccc(-c3[nH]c(C(C)(C)C)nc3-c3ccc(F)cc3)nc21,Potency,[3],17.8 µM (active)
same,Potency,[1],2.9 µM (active) and 16.6 µM (active)
same,Potency,[2],2.58 µM (active) and 16.6 µM (active)
COc1ccc(-c2coc3cc(O)cc(O)c3c2=O)cc1,Potency,[1],18.6 µM (active)
CS(=O)c1ccc(-c2nc(-c3ccc(F)cc3)c(-c3ccncc3)[nH]2)cc1 (configuration not stated),Potency,[1],18.6 µM (active)
CC(C)n1cnc2c(NCCCCCCNC(=O)OC(C)(C)C)nc(NCCO)nc21,Potency,[1],14.8 µM (active)
same,Potency,[2],16.6 µM (active)
Oc1ccc(C2CCN(c3ccnc4ccccc34)CC2)cc1O,Potency,[1],13.2 µM (active)
same,Potency,[2],11.8 µM (active)
CC(C)(Cc1ccc2ccccc2c1)NC[C@@H](O)COc1cccc(Cl)c1C#N,Potency,[1],4.68 µM (active)
same,Potency,[2],6.61 µM (active)
COc1cccc2c1CCCC2CCCN1CCN(C2CCCCC2)CC1 (configuration not stated),Potency,[1],20.9 µM (active)
same,Potency,[2],20.9 µM (active)
CCCCCCCCCCCC1=C(O)C(=O)C=C(O)C1=O,Potency,[1],inactive
same,Potency,[2],inactive
Cc1ccc(Nc2cc(-c3cccc(N4C(=O)c5ccccc5C4=O)c3)ncn2)cc1NS(C)(=O)=O,Potency,[1],16.6 µM (active)
same,Potency,[2],18.6 µM (active)
O=C(O)c1ccc(-c2c[nH]c3ncc(-c4ccccc4)cc23)cc1C1CCCC1,Potency,[1],inactive
same,Potency,[2],18.6 µM (active)
CC(C)n1nc(-c2ccc3oc(N)nc3c2)c2c(N)ncnc21,Potency,[1],36.5 nM (active) and 29.5 nM (active)
same,Potency,[2],36.5 nM (active) and 33.2 nM (active)
O=C(O)c1cc(O)c2c(c1)C(=O)c1cccc(O)c1C2=O,Potency,[1],inactive
same,Potency,[2],inactive
O=C(CCN1CCN(C(=O)OCc2cc(Cl)cc(Cl)c2)CC1)c1ccc2[nH]c(=O)oc2c1,Potency,[1],18.6 µM (active)
same,Potency,[2],14.5 µM (active) and 18.6 µM (active)
COc1ncc(-c2ccc3nccc(-c4ccnnc4)c3c2)cc1NS(=O)(=O)c1ccc(F)cc1F,Potency,[1],1.3 nM (active) and 8.3 nM (active)
same,Potency,[2],1.2 nM (active) and 7.4 nM (active)
CC(C)(C)NC(=O)Nc1cccc(Nc2ncc(F)c(NC(C)(C)CO)n2)c1,Potency,[1],5.78 µM (active)
same,Potency,[2],2.63 µM (active)
COCCOC(=O)C1=C(C)NC2=C(C(=O)CC(c3ccccc3OC)C2)C1c1cccc(O)c1 (configuration not stated),Potency,[1],4.68 µM (active) and 3.65 µM (active)
same,Potency,[2],3.72 µM (active) and 3.25 µM (active)
CN(C)Cc1ccc(-c2nc3cccc4c3n2CCNC4=O)cc1,Potency,[1],11.8 µM (active)
same,Potency,[2],7.42 µM (active)
NC(=O)c1cccc(-c2cc(Nc3ccc(OC(F)(F)F)cc3)ncn2)c1,Potency,[1],20.5 µM (active) and 14.8 µM (active)
same,Potency,[2],23 µM (active) and 13.2 µM (active)
CO[C@H]1C(=O)[C@]2(C)[C@@H](OC)C[C@H]3OC[C@@]3(OC(C)=O)[C@H]2[C@H](OC(=O)c2ccccc2)[C@]2(O)C[C@H](OC(=O)[C@H](O)[C@@H](NC(=O)OC(C)(C)C)c3ccccc3)C(C)=C1C2(C)C,Potency,[1],0.003 µM (active)
same,Potency,[2],0.0026 µM (active)
CC(C)C(=O)Oc1ccc(CO)cc1[C@H](CCN(C(C)C)C(C)C)c1ccccc1,Potency,[1],inactive
same,Potency,[2],inactive
O=c1[nH]cnc2c1ncn2[C@H]1CC[C@@H](CO)O1,Potency,[1],inactive
same,Potency,[2],inactive
COc1ccc2cc(-c3nc(-c4ccc(S(C)=O)cc4)[nH]c3-c3ccncc3)ccc2c1 (configuration not stated),Potency,[1],23.5 µM (active) and 20.5 µM (active)
same,Potency,[2],26.3 µM (active) and 20.5 µM (active)
O=c1cc(N2CCOCC2)oc2c(-c3cccc4c3sc3ccccc34)cccc12,Potency,[1],3.32 µM (active)
same,Potency,[2],2.63 µM (active)
NC(=O)[C@@H](CCC(F)(F)F)N(Cc1ccc(-c2ncon2)cc1F)S(=O)(=O)c1ccc(Cl)cc1,Potency,[1],23.5 µM (active)
same,Potency,[2],23.5 µM (active)
CCc1ccc(OCc2ccccc2C(=O)Nc2ccc3nc(C)cc(N)c3c2)cc1,Potency,[1],2.63 µM (active)
same,Potency,[2],2.95 µM (active)
c1cc(-c2sc(-c3ccncc3)c(-c3ccncc3)c2-c2ccncc2)ccn1,Potency,[1],inactive
same,Potency,[2],inactive
CC(C)=CC[C@@H](O)C1=CC(=O)c2c(O)ccc(O)c2C1=O,Potency,[1],23.5 µM (active)
same,Potency,[2],20.9 µM (active)
CN(C)C1CCN(C(=O)c2ccc(NC(=O)Nc3nc(N4CCOCC4)nc(N4CCOCC4)n3)cc2)CC1,Potency,[1],25.2 nM (active) and 37.2 nM (active)
same,Potency,[2],28.2 nM (active) and 37.2 nM (active)
COc1cc2c(cc1OC)CN(CCc1ccc(NC(=O)c3cc(OC)c(OC)cc3NC(=O)c3cnc4ccccc4c3)cc1)CC2,Potency,[1],inactive
same,Potency,[2],inactive
Cc1ccc(C(=O)Nc2cccc(C(F)(F)F)c2)cc1Nc1nc(-c2cccnc2)nc2c1cnn2C,Potency,[1],inactive
same,Potency,[2],inactive
NC(=O)c1cccc2[nH]c(-c3ccc([C@H]4CCCN4)cc3F)nc12,Potency,[1],14.8 µM (active)
same,Potency,[2],10.5 µM (active)
COc1cc2nc(-c3ccc(N4CCN(C)CC4)cc3)nc(NCCN3CCOCC3)c2cc1OC,Potency,[1],1.86 µM (active)
same,Potency,[2],2.09 µM (active)
NS(=O)(=O)c1cccc2c1C(=O)c1cccc(O)c1C2=O,Potency,[1],1.66 µM (active)
same,Potency,[2],0.742 µM (active)
C=C1C(=O)OC(CCCCCCCC)C1C(=O)O (configuration not stated),Potency,[1],inactive
same,Potency,[2],inactive
COCCOc1nc(-c2ccc(Cl)c(Cl)c2)n(-c2ccc(NC(=O)CCl)cc2)n1,Potency,[1],1.48 µM (active)
same,Potency,[2],1.32 µM (active)
Nc1ncnc2ccccc12,Potency,[1],inactive
same,Potency,[2],inactive
C[C@@H](O)[C@H]1C(=O)N2C(C(=O)O)=C(S[C@@H]3CN[C@H](C(=O)N(C)C)C3)[C@H](C)[C@H]12,Potency,[1],inactive
same,Potency,[2],inactive
CO[C@@H](C(=O)N1Cc2[nH]nc(NC(=O)c3ccc(N4CCN(C)CC4)cc3)c2C1)c1ccccc1,Potency,[1],73.1 nM (active) and 118 nM (active)
same,Potency,[2],58 nM (active) and 52.5 nM (active)
CC(C)C(=O)Nc1ncc(-c2cc(C(F)F)nn2-c2c(Cl)cccc2Cl)s1,Potency,[1],23 µM (active)
same,Potency,[2],23 µM (active)
NS(=O)(=O)c1ccc(NC2=CC(=O)c3ccccc3C2=O)cc1,Potency,[1],inactive
same,Potency,[2],inactive
OC[C@@H](O)[C@H](O)[C@H](O)[C@@H](O)CO,Potency,[1],inactive
same,Potency,[2],inactive
CC(C(=O)O)c1ccc(-c2ccccc2)c(F)c1 (configuration not stated),Potency,[1],inactive
same,Potency,[2],inactive
NC(CO)(CO)CCc1ccc(Sc2cccc(OCc3ccccc3)c2)cc1Cl,Potency,[1],7.42 µM (active)
same,Potency,[2],7.42 µM (active)
COc1ccc(-c2cc(=O)c3c(O)cc(O)cc3o2)cc1O,Potency,[1],11.8 µM (active)
same,Potency,[2],14.8 µM (active)
CCN(CC)CCNC(=O)c1ccc(N)cc1,Potency,[1],inactive
same,Potency,[2],inactive
COC1CCC(N(C(=O)C2CCC(C)CC2)c2cc(C3=CCCCC3)sc2C(=O)O)CC1 (configuration not stated),Potency,[1],inactive
same,Potency,[2],inactive
CC(=O)N(C)C1(c2ccccc2)CCN(CCC[C@]2(c3ccc(Cl)c(Cl)c3)CCCN(C(=O)c3ccccc3)C2)CC1,Potency,[1],7.28 µM (active)
same,Potency,[2],5.78 µM (active)
same,activity,[4],-5.14%
same,"activity change, negative = inhibition",[5],0%
O=c1cc(CN2CCOCC2)occ1OCCCCCSc1ccnc2cc(C(F)(F)F)ccc12,Potency,[1],18.6 µM (active) and 9.16 µM (active)
same,Potency,[2],16.6 µM (active) and 18.3 µM (active)
CCNc1cc(NC2CCC(O)CC2)nc(Nc2ccc3c(ccn3Cc3ccccc3)c2)n1 (configuration not stated),Potency,[2],3.32 µM (active)
NC(=O)c1ccc2nc(-c3ccc(Oc4ccc(Cl)cc4)cc3)[nH]c2c1,Potency,[1],14.5 µM (active) and 23.1 µM (active)
same,Potency,[2],16.6 µM (active) and 16.4 µM (active)
CN1CCN(CCOc2cc(OC3CCOCC3)c3c(Nc4c(Cl)ccc5c4OCO5)ncnc3c2)CC1,Potency,[1],3.25 µM (active) and 2.63 µM (active)
same,Potency,[2],5.15 µM (active) and 2.95 µM (active)
same,activity,[4],-14.1%
same,"activity change, negative = inhibition",[5],-0.0396%
CC1(C)CCC(CN2CCN(c3ccc(C(=O)NS(=O)(=O)c4ccc(NCC5CCOCC5)c([N+](=O)[O-])c4)c(Oc4cnc5[nH]ccc5c4)c3)CC2)=C(c2ccc(Cl)cc2)C1,Potency,[1],11.2 µM (active) and inactive
same,Potency,[2],12.6 µM (active) and inactive
same,activity,[4],-3.58%
same,"activity change, negative = inhibition",[5],1.26% [at 29.8 µM]
